Test results from PubChem BioAssay (EPA / NIEHS).
Results filed as inconclusive are left out. Activity calls are given as the source filed them. The calls were made as follows: active = hit-call score of the fitted dose curve at least 0.9, where 1 is the maximum; inconclusive = response in the unintended direction; inactive = score below 0.9.

Key:
[1] = ACEA_AR_antagonist_AUC_viability: ACEA Biosciences xCELLigence Real-Time Cell Analysis on Androgen Receptor Antagonism for Viability (AID 2283776);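 also: 22Rv1 human prostate cancer cells growing on impedance electrode plates; area under impedance growth curve at 80 h after dosing as viability; hits lower the growth signal relative to DMSO meaning cytotoxicity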
Method in brief: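 22Rv1 prostate cells, continuous dosing up to 100 uM final (0.5% DMSO max), duplicate plates. Growth measured by impedance; AUC at 80 h, loss of signal vs DMSO.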

[2] = ACEA_ER_AUC_viability: ACEA Biosciences xCELLigence Real-Time Cell Analysis on Estrogen Receptor Agonism for Viability (AID 2283782);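 also: continuous compound exposure with impedance area under curve over 80 h; hit means loss of impedance signal meaning reduced cell growth or viability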
Method in brief: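 T-47D human breast cells in phenol red-free RPMI1640 with 10% charcoal-stripped FBS were dosed with an 8-point 1:4 dilution series from 100 uM top final concentration, in duplicate. Impedance-based growth was followed for 80 h; AUC analysed versus DMSO.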

[3] = ACEA_AR_agonist_AUC_viability: ACEA Biosciences xCELLigence Real-Time Cell Analysis on Androgen Receptor Agonism for Viability (AID 2283775);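 as to AC50: viability read 80 hours after compound addition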
Method in brief: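 Read-out is area under the impedance curve at 80 h post-dose in 22Rv1 cells, with DMSO as baseline and signal loss taken as reduced viability. Compounds ran in duplicate from 100 uM final.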

[4] = target: AR (gene 367) (UniProt P10275); assay: ACEA_AR_antagonist_80hr: ACEA Biosciences xCELLigence Real-Time Cell Analysis on Androgen Receptor Antagonism for Proliferation (AID 2283787);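 also: hits lower the impedance growth signal relative to DMSO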
Method in brief: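 Impedance readout (RT-CES), 80 h post-dose; loss-of-signal vs DMSO baseline. 22Rv1 cells in assay medium. Compounds: 8-pt 1:4 series, max 100 uM final, up to 0.5% DMSO; n = 2.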

[5] = target: AR (gene 367) (UniProt P10275); assay: ACEA_AR_agonist_80hr: ACEA Biosciences xCELLigence Real-Time Cell Analysis on Androgen Receptor Agonism for Proliferation (AID 2283783);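 also: hits increase impedance growth signal above DMSO baseline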
Method in brief: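 22Rv1 human prostate cancer cells were seeded after preconditioning in assay medium and monitored overnight, then dosed in an eight-point 1:4 dilution series from 100 uM (≤0.5% DMSO). Impedance-based growth was read at 80 h, gain-of-signal versus DMSO.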

Sequence of AR (gene 367) (P10275 whole entry, looked up): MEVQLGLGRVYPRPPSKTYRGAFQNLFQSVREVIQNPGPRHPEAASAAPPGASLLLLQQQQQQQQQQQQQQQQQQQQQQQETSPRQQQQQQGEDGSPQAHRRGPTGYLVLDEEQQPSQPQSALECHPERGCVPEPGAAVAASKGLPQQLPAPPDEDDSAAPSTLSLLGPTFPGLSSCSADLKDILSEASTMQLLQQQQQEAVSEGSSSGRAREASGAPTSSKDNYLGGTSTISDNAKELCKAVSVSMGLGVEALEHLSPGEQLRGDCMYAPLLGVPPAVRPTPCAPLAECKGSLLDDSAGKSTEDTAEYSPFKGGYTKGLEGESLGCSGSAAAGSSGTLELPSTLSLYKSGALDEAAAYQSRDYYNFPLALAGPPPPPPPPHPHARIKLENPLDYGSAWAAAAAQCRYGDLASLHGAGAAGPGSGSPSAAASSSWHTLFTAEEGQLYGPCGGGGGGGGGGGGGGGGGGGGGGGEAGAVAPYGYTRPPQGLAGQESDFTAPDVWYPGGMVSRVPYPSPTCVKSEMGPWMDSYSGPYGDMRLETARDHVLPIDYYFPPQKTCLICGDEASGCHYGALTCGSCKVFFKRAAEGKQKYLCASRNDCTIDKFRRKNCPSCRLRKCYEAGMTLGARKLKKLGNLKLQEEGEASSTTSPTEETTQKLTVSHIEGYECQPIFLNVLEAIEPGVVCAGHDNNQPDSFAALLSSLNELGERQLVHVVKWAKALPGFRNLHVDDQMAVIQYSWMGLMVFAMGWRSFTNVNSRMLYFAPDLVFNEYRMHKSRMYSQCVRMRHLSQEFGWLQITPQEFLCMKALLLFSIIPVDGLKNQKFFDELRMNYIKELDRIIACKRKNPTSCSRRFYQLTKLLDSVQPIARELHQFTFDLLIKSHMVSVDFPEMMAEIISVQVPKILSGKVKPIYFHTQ

Q: Which results are given for `CCCCCCCCCCCC(=O)OCC(O)CO` (stereo not drawn)?
A: outcome [1]: inactive; AC50 [2]: 50 µM (active)

Q: Which AC50 [2] does the source give for `CCCC[P+](CCCC)(CCCC)CCCC` here?
A: 91.7 µM (active)

Q: With `CCCCC1CCC(O)CC1` (stereo not drawn) as the molecule, how does the outcome [3] read?
A: inactive

Q: And the outcome [1]?
A: inactive

Q: What about the outcome [2] of the same molecule?
A: inactive

Q: What about the outcome [4] of the same molecule?
A: inactive

Q: For `CC1(C)C2=CCCC(C)(C)[C@]23CC[C@H]1C3`, which AC50 [2] is on record?
A: 78.4 µM (active)

Q: Which outcome [2] does the source give for `C=C(CC(=O)O)C(=O)O` here?
A: inactive

Q: With `OCc1cccc(Oc2ccccc2)c1` as the molecule, how does the outcome [3] read?
A: inactive

Q: And the outcome [1]?
A: inactive

Q: And the outcome [5]?
A: inactive

Q: With `CCOC(=O)[C@@H](C)Oc1ccc(Oc2nc3ccc(Cl)cc3o2)cc1` as the molecule, how does the AC50 [3] read?
A: 5.36 µM (active)

Q: What about the outcome [1] of the same molecule?
A: inactive

Q: And the AC50 [4]?
A: 3.55 µM (active)

Q: For `COc1ccc(COC(C)=O)cc1`, which outcome [2] is on record?
A: inactive

Q: With `CCCCCCC(C)(C)S` as the molecule, how does the outcome [3] read?
A: inactive

Q: And the outcome [2]?
A: inactive

Q: What does the source list for `O=CCc1ccccc1`?
A: outcome [3]: inactive; AC50 [2]: 78.6 µM (active)

Q: For `C=C1C[C@]23C[C@@]1(O)CC[C@H]2[C@@]12C=C[C@H](O)[C@@](C)(C(=O)O1)[C@H]2[C@@H]3C(=O)O`, which outcome [1] is on record?
A: inactive

Q: What about the outcome [2] of the same molecule?
A: inactive

Q: With `CC(C=O)Cc1ccc(C(C)(C)C)cc1` (stereo not drawn) as the molecule, how does the outcome [3] read?
A: inactive

Q: What about the outcome [1] of the same molecule?
A: inactive

Q: And the outcome [4]?
A: inactive

Q: With `OCCCCC(O)CO` (stereo not drawn) as the molecule, how does the outcome [2] read?
A: inactive

Q: With `C=CCN(CC=C)CC=C` as the molecule, how does the AC50 [2] read?
A: 61.2 µM (active)

Q: Which results are given for `O=C(c1ccccc1)C(O)c1ccccc1` (stereo not drawn)?
A: outcome [1]: inactive; outcome [2]: inactive

Q: Which outcome [1] does the source give for `O=C(CC(=O)c1ccccc1)c1ccccc1` here?
A: inactive

Q: What does the source list for `CC(=O)O[C@@H]1CC2CCC1(C)C2(C)C` (stereo partly drawn)?
A: outcome [3]: inactive; outcome [1]: inactive; outcome [2]: inactive; outcome [4]: inactive

Q: What does the source list for `COC(=O)c1ccc(C)cc1C1=NC(C)(C(C)C)C(=O)N1` (stereo not drawn) (tested in a mixture with another compound)?
A: outcome [1]: inactive; outcome [2]: inactive

Q: With `CCCCC(CC)COC(C)=O` (stereo not drawn) as the molecule, how does the outcome [1] read?
A: inactive

Q: For `Cc1ccc(S(N)(=O)=O)cc1`, which outcome [1] is on record?
A: inactive

Q: For `CCCCCCCCCCCCN1CCCCCC1=O`, which outcome [3] is on record?
A: inactive

Q: And the AC50 [2]?
A: 31.3 µM (active)

Q: With `Cc1occc(=O)c1OC(=O)C(C)C` as the molecule, how does the outcome [2] read?
A: inactive

Q: With `CCOc1ccc(NC(=O)CC(C)=O)cc1` as the molecule, how does the outcome [2] read?
A: inactive

Q: For `C=Cc1ccncc1`, which AC50 [2] is on record?
A: 37.3 µM (active)

Q: For `C=Cc1ccc(C)cc1`, which outcome [3] is on record?
A: inactive

Q: What about the outcome [2] of the same molecule?
A: inactive

Q: For `CCCCCCC(=O)c1ccccc1`, which outcome [3] is on record?
A: inactive

Q: And the outcome [2]?
A: inactive

Q: With `COc1ccc(N)c([N+](=O)[O-])c1` as the molecule, how does the outcome [2] read?
A: inactive

Q: What does the source list for `CC(C)c1ccccc1O`?
A: outcome [1]: inactive; outcome [2]: inactive

Q: Which outcome [1] does the source give for `C=C[Si]1(C)O[Si](C)(C=C)O[Si](C)(C=C)O[Si](C)(C=C)O1` (stereo not drawn) here?
A: inactive

Q: And the AC50 [2]?
A: 88 µM (active)

Q: For `CC(C)CC(C)CC(O)CC(C)C` (stereo not drawn), which outcome [2] is on record?
A: inactive

Q: What does the source list for `CCCCCCCCCCCCCC(=O)OCC(O)CO` (stereo not drawn)?
A: outcome [3]: inactive; outcome [1]: inactive; AC50 [2]: 81.6 µM (active); outcome [4]: inactive

Q: Which AC50 [2] does the source give for `Oc1c(Cl)cc(Cl)c(Cl)c1Cc1c(O)c(Cl)cc(Cl)c1Cl` here?
A: 5.27 µM (active)
